The list is not random: actives were taken first. Their share in the collection is about 4.6%.
ADAM10 inh: inhibitors of human ADAM10 | recombinant ADAM10, EDANS/DABCYL FRET peptide cleavage, 3 h | inhibition, % at 7 µM | 0.62% of 370,000 active;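 active = inhibition above a per-campaign cutoff equal to the mean of compounds falling between control-based bounds plus 3 SD, cut at about 20% in these data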;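 note: 0% = DMSO wells while the 100% control is not disclosed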
KLK7 zymogen act: proKLK7 (human) activation, primary screen | 0.9% of 370,000 active | P49862 | AID 652039 | purified proKLK7, EDANS-DABCYL substrate fluorescence; 100% is mature enzyme control, 0% vehicle | activation, % at 7 µM;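 active = activation above the mean of all tested compounds plus 3 SD, computed per campaign excluding outliers beyond control limits, cut at about 13% in these data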
ADAM17 inh: inhibits human ADAM17. recombinant ADAM17, EDANS/DABCYL FRET peptide cleavage. inhibition, % at 6.95 µM. 0.83% of 370,000 active. AID 720648;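 active = inhibition above the mean of compounds lying between control limits plus 3 SD, set per campaign, cut at about 8.5% in these data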;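 note: 0% = DMSO-only wells as the low control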
FAS-TE inh: blocks the thioesterase domain of human fatty acid synthase; recombinant FAS-TE, OMFH fluorogenic substrate, fluorescence endpoint; inhibition, % at 15 µM; AID 602261; 0.67% of 360,000 active;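 active = compounds whose normalised, plate-corrected inhibition of enzyme fluorescence in the single-dose primary screen is 50% or more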;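 note: 0% = DMSO with enzyme and 100% = substrate without enzyme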
Target sequence (P49327 whole entry, looked up, the tested form may be a part): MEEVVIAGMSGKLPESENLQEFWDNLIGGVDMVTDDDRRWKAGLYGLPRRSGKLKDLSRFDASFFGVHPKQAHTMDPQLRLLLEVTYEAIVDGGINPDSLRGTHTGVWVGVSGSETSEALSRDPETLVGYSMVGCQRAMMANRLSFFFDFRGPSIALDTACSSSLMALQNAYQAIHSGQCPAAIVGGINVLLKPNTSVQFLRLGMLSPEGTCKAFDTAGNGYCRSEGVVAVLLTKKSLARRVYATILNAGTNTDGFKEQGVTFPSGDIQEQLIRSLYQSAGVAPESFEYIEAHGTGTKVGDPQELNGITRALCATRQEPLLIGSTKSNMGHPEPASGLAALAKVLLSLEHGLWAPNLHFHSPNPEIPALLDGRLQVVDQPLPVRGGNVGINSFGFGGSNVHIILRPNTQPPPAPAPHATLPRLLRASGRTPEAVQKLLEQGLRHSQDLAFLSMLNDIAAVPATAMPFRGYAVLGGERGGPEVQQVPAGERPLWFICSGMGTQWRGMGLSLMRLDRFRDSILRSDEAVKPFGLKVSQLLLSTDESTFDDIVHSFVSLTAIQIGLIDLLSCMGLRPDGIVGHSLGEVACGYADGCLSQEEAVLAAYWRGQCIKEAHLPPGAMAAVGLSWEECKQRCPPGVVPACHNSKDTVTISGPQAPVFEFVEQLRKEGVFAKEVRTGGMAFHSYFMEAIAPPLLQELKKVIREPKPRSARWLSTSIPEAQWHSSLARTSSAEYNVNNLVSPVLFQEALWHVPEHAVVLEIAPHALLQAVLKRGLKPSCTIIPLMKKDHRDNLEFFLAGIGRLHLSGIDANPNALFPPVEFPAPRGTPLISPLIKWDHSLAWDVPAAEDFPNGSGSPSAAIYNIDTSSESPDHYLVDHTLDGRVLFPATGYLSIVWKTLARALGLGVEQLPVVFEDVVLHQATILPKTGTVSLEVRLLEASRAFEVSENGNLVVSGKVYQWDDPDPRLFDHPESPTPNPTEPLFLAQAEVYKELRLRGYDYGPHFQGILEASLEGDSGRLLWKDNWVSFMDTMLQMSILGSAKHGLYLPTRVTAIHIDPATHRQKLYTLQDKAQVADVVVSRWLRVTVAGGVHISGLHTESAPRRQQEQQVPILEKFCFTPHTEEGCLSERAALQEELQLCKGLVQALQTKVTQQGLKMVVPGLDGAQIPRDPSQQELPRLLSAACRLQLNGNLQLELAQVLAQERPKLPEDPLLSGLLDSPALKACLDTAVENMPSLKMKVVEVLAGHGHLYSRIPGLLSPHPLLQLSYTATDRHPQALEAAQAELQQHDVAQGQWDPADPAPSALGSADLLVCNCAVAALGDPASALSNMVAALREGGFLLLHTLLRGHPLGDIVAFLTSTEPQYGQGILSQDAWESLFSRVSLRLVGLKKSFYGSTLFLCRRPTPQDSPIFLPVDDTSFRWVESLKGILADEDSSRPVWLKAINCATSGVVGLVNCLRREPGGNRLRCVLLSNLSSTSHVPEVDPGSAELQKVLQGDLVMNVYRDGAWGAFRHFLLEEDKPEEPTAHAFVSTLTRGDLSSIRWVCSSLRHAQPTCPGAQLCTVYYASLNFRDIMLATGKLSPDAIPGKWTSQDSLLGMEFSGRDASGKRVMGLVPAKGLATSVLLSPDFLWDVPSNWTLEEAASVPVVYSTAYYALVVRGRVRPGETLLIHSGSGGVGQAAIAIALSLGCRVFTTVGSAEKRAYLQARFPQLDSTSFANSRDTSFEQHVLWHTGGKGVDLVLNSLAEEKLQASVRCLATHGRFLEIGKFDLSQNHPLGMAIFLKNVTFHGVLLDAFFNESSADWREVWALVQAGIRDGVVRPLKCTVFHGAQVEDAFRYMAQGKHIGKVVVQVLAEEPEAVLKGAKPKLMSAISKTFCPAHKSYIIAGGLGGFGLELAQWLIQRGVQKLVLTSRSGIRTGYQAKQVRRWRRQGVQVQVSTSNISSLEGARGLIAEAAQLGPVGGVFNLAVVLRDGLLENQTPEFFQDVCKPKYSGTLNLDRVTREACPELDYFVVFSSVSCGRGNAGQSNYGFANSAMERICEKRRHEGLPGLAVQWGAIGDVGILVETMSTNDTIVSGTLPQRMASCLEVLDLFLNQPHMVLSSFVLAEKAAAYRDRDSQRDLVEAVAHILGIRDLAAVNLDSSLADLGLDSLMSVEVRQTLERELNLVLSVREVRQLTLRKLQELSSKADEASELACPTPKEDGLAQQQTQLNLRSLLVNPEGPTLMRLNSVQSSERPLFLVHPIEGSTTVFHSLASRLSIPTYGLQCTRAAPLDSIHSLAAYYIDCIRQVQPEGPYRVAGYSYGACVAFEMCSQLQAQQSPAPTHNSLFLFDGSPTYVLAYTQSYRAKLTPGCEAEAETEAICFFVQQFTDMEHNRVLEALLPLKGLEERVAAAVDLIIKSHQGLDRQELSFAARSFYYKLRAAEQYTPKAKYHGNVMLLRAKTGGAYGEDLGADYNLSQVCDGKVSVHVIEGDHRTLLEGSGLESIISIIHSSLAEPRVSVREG
NR3A LBD binder: NR3A (human) ligand-binding domain modulation | Tm shift relative to glycine control, % at 25 µM | NR3A LBD differential scanning fluorimetry, Tm shift; 0% = protein alone, 100% = glycine-bound protein | 2.5% of 340,000 active;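 active = melting temperature shift of at least 10% of the positive control shift, at one fixed dose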
ADAM10 confirm: confirmation of inhibitors of human ADAM10; shares compounds with ADAM10 inh; AID 743208; inhibition, % at 6.95 µM; 1% of 2,100 active; ADAM10 QFRET peptide cleavage, EDANS fluorescence;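 active = inhibition above about 20% chosen separately for each screening run, limit read from the data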;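 note: 0% = DMSO wells and 100% = marimastat wells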
ADAM17 ctr: inhibits human ADAM17 in ADAM10 exosite counter-screen; shares compounds with ADAM10 inh; ADAM17 QFRET peptide cleavage, EDANS fluorescence; 0.5% of 2,100 active; AID 743214; inhibition, % at 6.95 µM;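 active = mean triplicate inhibition above the solvent-only control wells' mean plus 3 SD, cut at about 12% in these data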;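 note: 0% = DMSO wells and 100% = marimastat wells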
ADAM10 counter: ADAM10 inhibition, counter-screen for ADAM17 exosite hits. shares compounds with ADAM17 inh. recombinant ADAM10, EDANS/DABCYL FRET peptide cleavage, 3 h. inhibition, % at 6.95 µM. 47% of 2,900 active. AID 743256;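 active = mean inhibition over the triplicate runs exceeds the activity threshold set in the earlier primary screen, cut at about 20% in these data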;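 note: 0% = DMSO wells and 100% = marimastat wells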
ADAM17 confirm: human ADAM17 inhibition, confirmation | shares compounds with ADAM17 inh | recombinant ADAM17, EDANS/DABCYL QFRET peptide cleavage | inhibition, % at 6.95 µM | 65% of 2,900 active | AID 743257;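 active = mean inhibition across replicates above the hit cutoff set in the primary screen, cut at about 8.5% in these data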;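 note: 0% = DMSO wells and 100% = marimastat wells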
Active calls of the source: *; i = inactive; nt = no result given.

SMILES	ADAM10 inh	KLK7 zymogen act	ADAM17 inh	FAS-TE inh	NR3A LBD binder	ADAM10 confirm	ADAM17 ctr	ADAM10 counter	ADAM17 confirm
COC(=O)C1=C(c2ccc(-c3ccccc3)c(F)c2)C[C@@H]2CC[C@H]1N2C(=O)NCCOc1ccccc1Cl	28.1*	-0.3	16.6*	39.7	-6.3	6.8	1.8	27.8*	17.4*
CCC1C(c2ccccc2)NC(c2ccccc2)CC1(O)c1ccc(F)cc1 (stereo unspecified)	20.9*	0.8	4.9	28.1	-0.6	4.4	1.3	nt	nt
O=C(NC1CN2CCC1CC2)c1cc(-c2ccc(Cl)cc2)nc2ccccc12 (stereo unspecified)	-80.2	0.8	-22.4	nt	nt	nt	nt	nt	nt
CCCNC(=O)N1[C@H]2CC[C@@H]1C(C(=O)OC)=C(c1ccc(-c3ccccc3)c(F)c1)C2	25.6*	-0.1	16.3*	7.1	-1.1	0.2	0.2	19.0	10.5*
COC(=O)C1=C(c2ccccc2OCc2ccccc2)C[C@@H]2CC[C@H]1N2C(=O)NCCc1ccc(F)cc1	20.6*	0.8	10.0*	18.1	-0.8	4.2	1.6	15.6	6.9
c1ccc(Cc2cnc(N3CCNCC3)nc2)cc1	-14.5	-0.6	-6.8	nt	nt	nt	nt	nt	nt
Cc1ccc(NP(=O)(Oc2ccccc2F)Oc2ccccc2F)cc1	21.3*	0.0	3.0	27.8	-12.6	0.9	0.5	nt	nt
COC(=O)C1=C(c2ccc(F)cc2OCc2ccccc2)C[C@@H]2CC[C@H]1N2C(=O)NCc1ccccc1	18.4	0.3	-0.2	23.2	5.7	nt	nt	nt	nt
OC1CN2CCC(O)C2C(O)C1O (stereo unspecified)	-7.5	0.1	-0.7	nt	nt	nt	nt	nt	nt
COC(=O)C1=C(c2ccc(-c3ccccc3)c(F)c2)C[C@@H]2CC[C@H]1N2C(=O)NCCO	6.8	0.5	0.8	-11.3	-2.5	nt	nt	nt	nt
COc1cccc(C(=O)NCCN2CCC3(CC2)C(=O)NCN3c2ccccc2)c1	-5.1	0.2	-5.3	nt	nt	nt	nt	nt	nt
COC(=O)C1=C(c2ccc(F)cc2OCc2ccccc2)C[C@@H]2CC[C@H]1N2C(=O)NCc1ccccc1OC	27.8*	0.5	14.9*	22.6	-9.4	3.7	1.9	20.7*	12.8*
CCC(C)OC(=O)c1c(N)n(Cc2cccs2)c2nc3ccccc3nc12 (stereo unspecified)	i	12.4	i	9.8	1.2	nt	nt	nt	nt
COc1cccc(NP(=O)(Oc2ccccc2Cl)Oc2ccccc2Cl)c1	23.2*	0.4	10.2*	32.6	-6.7	8.4	3.2	44.7*	17.8*
CCc1ccc(NP(=O)(Oc2ccccc2F)Oc2ccccc2F)cc1	26.2*	0.8	11.9*	34.5	-6.7	6.5	2.2	34.5*	19.7*
CCC(=Nc1cc(OC)ccc1OC)c1c(O)[nH]c(=O)[nH]c1=O	20.9*	-1.0	0.6	-9.8	-0.3	1.6	-0.5	nt	nt
Cc1nc2ccc(Br)cc2c(=O)n1-c1ccc([N+](=O)[O-])c(C(F)(F)F)c1	23.5*	0.1	4.7	9.9	-4.2	0.5	0.0	nt	nt
COC(=O)C1=C(c2cc3ccccc3s2)C[C@@H]2CC[C@H]1N2C(=O)NCc1ccc(C(F)(F)F)cc1	24.1*	0.0	11.8*	38.4	-5.7	5.7	2.0	14.9	11.5*
CCN(CCNc1ccc([N+](=O)[O-])c2cccnc12)S(=O)(=O)c1ccc(Cl)cc1	21.6*	-0.8	7.0	20.8	-1.0	5.0	0.9	nt	nt
CC(=O)N1c2ccccc2C(c2ccccc2)=NCC1C(=O)NC1CCCCC1 (stereo unspecified)	1.1	0.5	-0.9	nt	nt	nt	nt	nt	nt
CCCCn1c(NS(=O)(=O)c2ccccc2)c(C(=O)OCC)c2nc3ccccc3nc21	i	8.0	-412.5	9.4	-11.1	nt	nt	nt	nt
O=C(NCCN1CCC2(CC1)C(=O)NCN2c1ccccc1)c1cccc(F)c1	-3.3	0.3	2.8	nt	nt	nt	nt	nt	nt

Screening results as filed in PubChem.
